Measurements reported in PubChem BioAssay (NCI).
About 83,000 compounds went through this panel and 20% of them were active in at least one assay; those are over-represented in the sample as a whole.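 Values shown are percent growth following 48 h exposure of cells in 96-well plates to a single concentration of compound; below 10 was considered active.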 Values without a mark were called inactive. Calls of active or inactive are those of the source.

system: M14 melanoma; test: NCI-60 one-dose screen, 48 h (100 = growth as untreated, 0 = no growth, -100 = all killed); conditions: 10 µM

Compound | growth
CN1CCC(CNc2cc(C3(C(=O)Nc4cc(C(=O)Nc5ccc(Cl)c(C(F)(F)F)c5)ccc4F)CC3)ncn2)CC1 | -52% (active)
N#Cc1c(C#N)c(SSc2c(C#N)c(C#N)c(N)n2-c2ccccc2)n(-c2ccccc2)c1N | 115%
Clc1ccc(Nc2ccnc(NCCNc3ccnc4cc(Cl)ccc34)n2)cc1 | -86.8% (active)
Cc1cc(N(CCCNc2ccnc3cc(Cl)ccc23)Cc2ccc3c(c2)OCO3)nc(N2CCCCC2)n1 | -86% (active)
CCCCN(CCCC)c1cc(C(=O)CCCCCN)c2ccccc2n1 | 14.4%

system: HCT-15 colon; test: as above; conditions: 10 µM

Compound | growth
Clc1ccc(Nc2ccnc(NCCCNc3ccnc4cc(Cl)ccc34)n2)cc1 | -60.6% (active)
Oc1[nH]c2cc(Cl)ccc2c1/C=c1/ccc2c(c1)N=C(c1cc(F)cc(F)c1)N=2 | 37.3%
CSc1nn(-c2ccccc2)c2ncnc(Oc3ccccc3)c12 | 93.2%
Cc1cc2c(C)c3cc(C)c(N)cc3nc2cc1N | 24.8%
CCOC(=O)C1(CC(C)C)CCOC1=O (configuration not stated) | 96.7%
COc1ccc(Nc2cc(C)nc(NCCCNc3ccnc4cc(Cl)ccc34)n2)cc1 | -55.8% (active)
CCCCCCCCCCCCCCCC(=O)OC1[C@@H](OC(=O)CCCCCCCCCCCCCCC)[C@@H](C(=O)N[C@@H](CCCCN)C(=O)OC)O[C@H]1n1cnc2c(=O)[nH]c(NC(=O)C(C)C)nc21 (some centres not stated) | 96.6%
COc1cc(Nc2ccnc(NCCNc3ccnc4cc(Cl)ccc34)n2)cc(OC)c1 | 28.8%
Cc1cc(Nc2ccc(Cl)cc2)nc(NCCCNc2ccnc3cc(Cl)ccc23)n1 | -54.3% (active)
COc1cc2cc3c(nc2cc1OC)CCN3Cc1ccc(NC(=O)Nc2cc(C(F)(F)F)cc(C(F)(F)F)c2)cc1 | 76.1%
CC(C)=CCc1cc(O)cc2c1OC(C=C(C)C)C1=C2C(=O)C2=C(NCCS2(=O)=O)C1=O (configuration not stated) | 28.4%
CC(C)=CCc1cc(O)cc2c1OC(C=C(C)C)C1=C2C(=O)C2=C(C1=O)S(=O)(=O)CCN2 (configuration not stated) | 58%
COc1ccc(Nc2ccnc(NCCNc3ccnc4cc(Cl)ccc34)n2)cc1 | 36.8%
Cc1cc(Cl)nc(N(CCCNc2ccnc3cc(Cl)ccc23)Cc2cccs2)n1 | 8.59% (active)
COc1cc(Cl)cc(-c2nn(-c3cccc(NC(=O)Nc4cc(C(F)(F)F)cc(C(F)(F)F)c4)c3)cc2-c2ccncc2)c1 | 6.21% (active)
CN(C)CCNC(=O)c1cccn2c(=O)c3cc4ccccc4cc3nc12 | 12.7%

Compound | growth
CC12O[C@H](C[C@@H](O)[C@H]1O)n1c3ccccc3c3c4c(c5c6ccccc6n2c5c31)C(=O)N(CCCN)C4=O | 96.4%
CCCCCCCC(C)NCCO (configuration not stated) | 116%
Cc1cc(N(CCCNc2ccnc3cc(Cl)ccc23)Cc2ccc3c(c2)OCO3)nc(N2CCOCC2)n1 | 4.7% (active)
COc1cc(-c2nnc(-c3c(-c4ccc(F)cc4)nc4ccccn34)o2)cc(OC)c1OC | 90.6%
COc1ccc2c(c1)/C(=C\c1c[nH]c3ccc(OC)cc13)C(=O)N2 | 31.6%
NC(=O)CC1(c2ccccc2)CCCCC1 | 101%
COc1ccc(-c2nc3sccn3c2-c2nc3c([nH]2)C(=O)c2ccccc2C3=O)cc1 | 87.8%
Fc1ccc(-c2nnc(-c3c(-c4ccc(F)cc4)nc4ccccn34)o2)cc1 | 98.5%
CCN1CCCC1CNC(=O)c1ncc(-c2ccc(C(F)(F)F)cc2)c(NC2CCCCCC2)n1 (configuration not stated) | 90.8%
Cc1ccc(Nc2cc(C)nc(NCCCNc3ccnc4cc(Cl)ccc34)n2)cc1 | -71.7% (active)
Cn1c([N+](=O)[O-])cnc1/C=C1\Oc2ccccc2C1=O | 6.69% (active)
CC12O[C@H](C[C@@H](OC(=O)c3ccccc3)[C@H]1O)n1c3ccccc3c3c4c(c5c6ccccc6n2c5c31)C(=O)NC4=O | 77.7%
COc1ccc(-c2nc3ncccn3c2-c2nnc(-c3ccc(F)cc3)o2)cc1 | 93.8%
Nc1ccc2c(c1)C1(CCC2)NC(=O)NC1=O (configuration not stated) | 92.7%
COc1cc(OC)cc(-c2cncn2-c2ccc(-c3nc4cc(OC)cc(OC)c4s3)cc2)c1 | 48.4%
Clc1ccc2c(NCCCNc3nccc(Nc4ccc(Br)cc4)n3)ccnc2c1 | -65.8% (active)
